Measurements taken from PubChem BioAssay AID602252 (Broad Institute, 2012).
Hit rate of the full screen: of about 300,000 compounds, about 2,700 (0.9%) were called active.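 How the source made its calls: active means mean inhibition of at least 30% with at least half of replicates also reaching 30%; inconclusive means no clear call, values can overlap the other calls; inactive means the rest.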 Only a selection was taken, and actives are over-represented in it overall.

What follows are molecules tested against Golgi-associated PDZ and coiled-coil motif-containing protein (Homo sapiens) (UniProt Q9HD26) (assay: untagged CAL PDZ binding inhibitors, primary screen, biochemical, fluorescence polarization, HTS (AID 602252;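 further: 0% = DMSO neutral control and 100% = excess unlabeled competitor peptide PRC23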)). Conditions: purified CAL PDZ, TMR-peptide fluorescence polarization, 1 h; at 24.9 µM; hits give high values.

inhibition, active:
CC(=O)N1CCN(C(=O)C2(NC(=O)Nc3ccc(C)cc3)CCCCC2)CC1 48%
Cc1cc(N/N=C/c2ccccc2F)c2ccccc2n1 30.5%
O=C(/C=C/c1c(F)cccc1Cl)Nc1nn[nH]n1 133%
Cc1cc(C)c(C#N)c(N2CCC(C(N)=O)CC2)n1 47.5%
O=C(CNCCO)NC12CC3CC(CC(C3)C1)C2 40.5%

inhibition, inactive:
CN(C(=O)c1cccc(NC(=O)Cc2ccc(NC(=O)C3CCN(C(=O)C4CCCCC4)CC3)cc2)c1)C1CCC1 -2.99%
O=C(c1cccnc1)N(Cc1ccccc1)C(=O)c1cccnc1 -4.97%
Cc1c(NC(=O)Nc2ccccc2)cccc1[N+](=O)[O-] -0.291%
COC(=O)c1ccc(/C=C/c2c(-c3ccc(OC)cc3)sc3ccccc23)cc1 0.974%
CC(C)(C)OC(=O)C[C@@H]1C/C=C\C[C@@H](CC(=O)N[C@H](CO)Cc2ccccc2)C(=O)NCCOC1=O -9.11%
O=C1NC[C@@H](c2ccccc2)OC(=O)[C@H](Cc2ccc(F)cc2)CC/C=C/C[C@H]1CC(=O)N(CCO)Cc1ccccc1 -2.15%
COc1cc(C(=O)OCc2cc(=O)n3ccsc3n2)ccc1OC(C)C -4.78%
COc1ccccc1-c1nc(C#N)c(N2CCC(C(N)=O)CC2)o1 -2.05%
O=C(NCc1ccccc1Cl)C1CCN(S(=O)(=O)c2cccc3nonc23)CC1 -3.79%
O=c1ccnc(Nc2ccc(Cl)cc2)[nH]1 -6.21%
CC(C)(C)S(=O)(=O)N1Cc2cc(CO)cc(CCO)c2[C@H]1CCO -1.94%
Cc1ccc(NC(=O)C2CCC(C(C)(C)C)CC2)cc1S(=O)(=O)N1CCOCC1 (stereo unspecified) -5.24%
Cc1cc(OCCCC(=O)Nc2cc(S(=O)(=O)N3CCOCC3)ccc2N2CCOCC2)ccc1Cl -3.89%
COc1ccc(CC(=O)N[C@@H]2c3cc(OC)c(OC)cc3C[C@H]2OCc2ccccc2)cc1 -0.172%
O=C(Cc1ccc(NC(=O)C2CCCN(C(=O)CCc3ccccc3)C2)cc1)Nc1ccc(C(=O)N2CCOCC2)cc1 (stereo unspecified) -8.09%
CCN1C[C@@H]2[C@@H]3C(=O)N(C)C(=O)[C@@H]3[C@](C)(C1=O)N2C(=O)c1ccccc1 -2.56%
COc1ccccc1-n1nnnc1SCC(=O)NC(=O)Cc1ccccc1 0.182%
CCOc1cc(C(=O)N(Cc2ccccc2)c2ccc(C)cc2)ccc1OCC(=O)N1CCOCC1 -2.56%
O=C(N/N=C/c1ccc(OC(=O)c2ccccc2Cl)cc1)c1ccc(O)cc1 -4.63%
COCCN(C(=O)C(C)N1C(=O)c2ccccc2C1=O)c1c(N)n(CC(C)C)c(=O)[nH]c1=O (stereo unspecified) -19.9%
CCN(CC)S(=O)(=O)c1cccc(NC(=O)c2ccc(S(=O)(=O)N3CCCC3)cc2)c1 -1.26%
